Reference: PubChem BioAssay (EPA / NIEHS)
Values joined by “and” are separate entries in the source; they are usually repeats but may differ in a detail not shown here. Equal values may be shown once. A structure can be active in one record and inactive in another. Active and inactive are the calls of the source. Rule for the calls: active = hit-call score of the fitted dose curve at least 0.9, where 1 is the maximum; inactive = score below 0.9.

assay: BSK_4H_Eotaxin3: BioMAP Diversity Plus: 4H Assay for Eotaxin 3 Biomarker Activity (AID 2283000); details: primary human endothelial cells (HUVEC); actives raise or lower the signal
Description: BSK_4H is a cell-based, multiplexed-readout assay that uses umbilical vein endothelium, a human vascular primary cell, with measurements taken at 24 hours after chemical dosing in a 96-well plate.BSK_4H_Eotaxin3 is an assay component measured in the BSK_4H assay. It measures Eotaxin-3 antibody related to regulation of gene expression using ELISA technology.Data from the assay component BSK_4H_Eotaxin3 was analyzed into 1 assay endpoint. This assay endpoint, BSK_4H_Eotaxin3, was analyzed with bidirectional fitting relative to DMSO as the negative control and baseline of activity. Using a type of binding reporter, gain or loss-of-signal activity can be used to understand changes in the signaling as they relate to the gene CCL26. Furthermore, this assay endpoint can be referred to as a primary readout, because this assay has produced multiple assay endpoints where this one serves a signaling function. To generalize the intended target to other relatable targets, this assay endpoint is annotated to the cytokine intended target family, where the subfamily is chemotactic factor.
The levels of cell surface (or secreted, indicated by the prefix "s") biomarker endpoints were measured by ELISA. Overt cytotoxicity to cells in confluent adherent cultures (all systems other than the BT system) was assessed by measuring total protein levels using sulforhodamine B (SRB) staining in parallel cultures at the time of biomarker measurements, indicated as SRB endpoints. For proliferation assays for adherent cell types, individual cell types are cultured at sub-confluence and relative cell numbers quantified by SRB staining at time points optimized for each system (48 h: 3C and CASM3C systems; 72 h: BT and HDF3CGF systems; 96 h: SAg system). SRB was performed by staining cells with 0.1% SRB after fixation with 10% TCA and reading wells at 560 nm.Viability and proliferation of PBMC (T cells) was quantified by Alamar Blue reduction for the SAg and BT systems. For PBMC viability (referred to as PBMC Cytotoxicity within the assay endpoint names), cells were plated (75,000/well in a 96-well plate) and then chemical samples added for 1 h before addition of activators, SEB and TSST-1 (20 ng/mL final concentration each). Cells were incubated for 90 h. Then, Alamar Blue (20 uL/well) (Invitrogen, Cat DAL1100) was added for 6 h, and the plates were read with a fluorescence microplate reader at 546/580 nm (excitation/emission). For PBMC proliferation, cells were plated and activated as above but incubated for only 16 h prior to addition of Alamar Blue. Plates were read after 6 h.

Structure (SMILES) | outcome | AC50
CCCCC=O | inactive | 
O=C(O)C(F)(F)OC(F)(F)C(F)(F)OC(F)(F)C(F)(F)OC(F)(F)C(F)(F)C(F)(F)C(F)(F)F |  | 45.5 µM (active) and 51.6 µM (active)
Oc1cc2ccccc2cc1O | inactive | 
Cc1[nH]nc2c1N=C(c1ccccc1Cl)c1cc([N+](=O)[O-])ccc1N2 |  | 1.4 µM (active)
CC(C)(C)c1ccc(O)c(O)c1 |  | 7.29 µM (active)
OCC(CO)(CBr)CBr | inactive | 
CCCCCCCCCCCC | inactive | 30.2 µM (active)
O=C(c1ccccc1)c1ccccc1 | inactive | 
C=CC(=O)OCCC(F)(F)C(F)(F)C(F)(F)C(F)(F)C(F)(F)C(F)(F)C(F)(F)C(F)(F)F | inactive | 
C=COC(=O)C(C)(C)CCCCCC |  | 30.3 µM (active)
COc1cc(OC)nc(NC(=O)NS(=O)(=O)Nc2ccccc2C(=O)N(C)C)n1 | inactive | 
Clc1ccc(Nc2nnc(Cc3ccncc3)c3ccccc23)cc1 | inactive | 
CC[N+](CC)(CC)Cc1ccccc1 | inactive | 
CS(=O)(=O)c1ccc([C@@H](CC2CCCC2)C(=O)Nc2cnccn2)cc1Cl | inactive | 
CN(C)c1ccc(C(=C2C=CC(=[N+](C)C)C=C2)c2ccccc2)cc1 |  | 0.0082 µM (active)
CCOC(=O)CN[C@@H](C(=O)N1CC[C@H]1C(=O)NCc1ccc(/C(N)=N/O)cc1)C1CCCCC1 | inactive | 
O=C1c2ccc(O)c(O)c2C(=O)c2c(O)ccc(O)c21 | inactive | 
COc1cccc(O)c1 | inactive | 
CN(CCO)S(=O)(=O)C(F)(F)C(F)(F)C(F)(F)C(F)(F)C(F)(F)C(F)(F)C(F)(F)C(F)(F)F | inactive | 

Structure (SMILES) | outcome | AC50
CCCCCc1ccc(O)cc1 |  | 14.5 µM (active)
CC(=O)Nc1ccc(O)cc1 | inactive | 
NC(=NCCCCCCN=C(N)/N=C(\N)Nc1ccc(Cl)cc1)/N=C(\N)Nc1ccc(Cl)cc1 |  | 5.53 µM (active)
C[C@]12CC[C@@H]3c4ccc(O)cc4CC[C@H]3[C@@H]1C[C@@H](O)[C@@H]2O | inactive | 
OCC(F)(F)C(F)(F)C(F)(F)C(F)(F)C(F)(F)C(F)(F)C(F)(F)C(F)(F)C(F)(F)C(F)(F)C(F)(F)F | inactive | 
O=S(=O)(O)C(F)(F)C(F)(F)C(F)(F)C(F)(F)C(F)(F)C(F)(F)C(F)(F)C(F)(F)C(F)(F)C(F)(F)F | inactive | 5.83 µM (active)
O=P(O)(O)CCC(F)(F)C(F)(F)C(F)(F)C(F)(F)C(F)(F)C(F)(F)C(F)(F)C(F)(F)F |  | 41.5 µM (active) and 28.8 µM (active)
CCCCC(CC)C(=O)OCCOCCOCCOCCOC(=O)C(CC)CCCC (stereo not given) | inactive | 
O=C(NCc1ncc(C(F)(F)F)cc1Cl)c1c(Cl)cccc1Cl | inactive | 
Cc1cccc2c1ccc1ccccc12 | inactive | 
CCCCCCCCCCCCCCCCCC[N+](C)(C)Cc1ccccc1 |  | 2.84 µM (active)
Cc1ccc(N=Nc2c(O)ccc3ccccc23)c(C)c1 |  | 3.39 µM (active)
O=C1NS(=O)(=O)c2ccccc21 | inactive | 
CCC(C)c1ccccc1O (stereo not given) | inactive | 
O=C(O)CCC(F)(F)C(F)(F)C(F)(F)C(F)(F)C(F)(F)C(F)(F)F | inactive | 
O=P(O)(O)CCC(F)(F)C(F)(F)C(F)(F)C(F)(F)C(F)(F)C(F)(F)F | inactive | 0.447 µM (active)
O=C(CC(=O)C(F)(F)C(F)(F)C(F)(F)F)c1cccs1 |  | 34.6 µM (active) and 39.1 µM (active)
Oc1c(Cl)cc(Cl)cc1Sc1cc(Cl)cc(Cl)c1O |  | 22.2 µM (active) and 18.5 µM (active)
